Experimental findings from PubChem BioAssay (NCI) are described below.

SMILES strings stand for the structures. Where “and” joins values, the source holds several entries; their conditions need not be identical. Equal values may be shown once. About 83,000 compounds went through this panel and 20% of them were active in at least one assay; those are over-represented in the sample as a whole.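 The test compound was applied at a single concentration to cells in 96-well plates for 48 hours, and percent growth was recorded.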 Calls of active or inactive are those of the source. How the source made its calls: active means growth percent below 10; inactive means the rest.

This experiment concerns MCF7 breast. Briefly: NCI-60 one-dose screen, 48 h (100 = growth as untreated, 0 = no growth, -100 = all killed). The note with it: 10 µM unless noted.
On to `C=C1C(=O)OC2/C=C(\CO)CC/C=C(\CO)CC(OC(=O)C(C)C)C12` (stereo not drawn), for which the growth is -82.7% [100 µM] (active) and -70% [100 µM] (active). Regarding `N#CC1(C#N)C2CCCCC23OC(=N)C1(C#N)C(c1ccco1)O3` (stereo not drawn), the growth is -54% [100 µM] (active). Regarding `CCOc1cc2c(cc1O)/C(=N/NS(=O)(=O)c1ccc(C)cc1)C[C@@H]1[C@@H]2CC[C@]2(C)[C@@H](O)CC[C@@H]12`, the growth is -3.96% [100 µM] (active). In the case of `C=CC1=C(C)C2=NC1=CC1=NC(=C(CC)/C1=C\O)C=C1N=C3C(=C1C)C(=O)[C@H](C(=O)OC)C3=C1NC(=C2)[C@@H](C)[C@@H]1CCC(=O)O`, the growth was 16.5% [100 µM] (inactive) and 5.87% [100 µM] (active). As for `CC1OC23CCCCC2C(C#N)(C#N)C1(C#N)C(=N)O3` (stereo not drawn), the figure is -34% [100 µM] (active).

On to `O=C(O)c1n[nH]nc1Cl`, for which the growth is 94.1% [100 µM] (inactive) and 80.7% [100 µM] (inactive). For the compound `Cc1cc(S(=O)(=O)O)c(NC(=O)c2oc3cc(O)ccc3c(=O)c2C)cc1Cl`, the growth is 100% [100 µM] (inactive) and 86.3% [100 µM] (inactive). On to `Cc1ccc(F)cc1NC(=O)O/N=C(\Cl)C(C)C`, for which the growth is 72.4% [100 µM] (inactive) and 46.2% [100 µM] (inactive). `CNC(=S)c1nnsc1N`: the growth was 19% [100 µM] (inactive) and 0.417% [100 µM] (active). As for `C=C1CC2(C)CCC(OC(=O)C3(C)OC3C)C(C)(OC(C)=O)C2CC1=C(C)C` (stereo not drawn), the figure is 67% [100 µM] (inactive) and 8.58% [100 µM] (active); as for `Cc1ccc(NC(=O)/C(=N\NC(N)=O)c2c(O)c3ccccc3[nH]c2=O)cc1`, 92.8% [100 µM] (inactive) and 85.4% [100 µM] (inactive). Turning to `COc1ccc2cc1Oc1ccc(cc1)CC1c3cc(OC)c(cc3CCN1C)Oc1c(OC)c(OC)cc3c1C(C2)N(C)CC3` (stereo not drawn), the growth was 24.7% [75 µM] (inactive) and -97.6% [75 µM] (active). For the compound `CO/C(N)=C(\C#N)N=Cc1ccc2ccccc2c1`, the growth is 8.6% [100 µM] (active) and 1.15% [100 µM] (active). In the case of `COC(=O)C(=O)C(C(=O)C(=O)Nc1ccccc1C(C)=O)c1nc2ccc(C(=O)c3ccccc3)cc2[nH]c1=O` (stereo not drawn) it was 25.6% [100 µM] (inactive) and 2.25% [100 µM] (active); in that of `C[C@@H]1C[C@](O)([C@@H](C)Cl)C(=O)O[C@@H]2CCN3CC=C(COC(=O)[C@]1(C)O)[C@H]23`, 82.2% [100 µM] (inactive) and 71.5% [100 µM] (inactive). Turning to `CC(=N/N=C/c1ccccn1)/C(C)=N/N=C(C)/C(C)=N/N=C(C)/C(C)=N/N=C(C)/C(C)=N\N=C\c1ccccn1`, the growth was 84.9% [100 µM] (inactive) and 89.9% [100 µM] (inactive).

`O=C1C=CC=C/C1=C1\N=C(c2ccccc2OCC(=O)c2ccc(Br)cc2)SS1`: the growth is 77.7% [100 µM] (inactive) and 77% [100 µM] (inactive).

Regarding `NC(=S)Nc1[nH]c(=S)nc2c1SC1=N/C(=C\c3ccco3)C(=O)N12`, the growth was 20.2% [100 µM] (inactive) and 4.03% [100 µM] (active).

Turning to `CC1=C2NCN(C)N=C2C(C#N)(C#N)C1(C#N)C#N`, the growth was -60.6% [100 µM] (active) and -73.1% [100 µM] (active). On to `COc1cc2c(cc1C1COc3cc4occc4cc3C1=O)OCO2` (stereo not drawn), for which the growth is 65.2% [100 µM] (inactive) and 62.9% [100 µM] (inactive).

As for `NNc1[nH]c(=S)[nH]c1C(N)=O`, the growth was 98.4% [100 µM] (inactive) and 70.9% [100 µM] (inactive). As for `COc1ccc(/C=C2/NC(=S)N=C2Cl)cc1`, the figure is 82% [100 µM] (inactive) and 75% [100 µM] (inactive). In the case of `O=c1c2ccccc2nc(-c2ccccc2)n1/N=C/c1ccccc1[N+](=O)[O-]` it was 65.7% [100 µM] (inactive) and 73.8% [100 µM] (inactive); in that of `COC(=O)c1ccc(NC(=O)O/N=C(\Cl)C(C)C)cc1`, -87.1% [100 µM] (active) and -100% [100 µM] (active). With `NC1N=C(c2ccc(Cl)cc2)C2=C(N1)c1ccccc1CC2` (stereo not drawn), the growth is 13.4% [100 µM] (inactive) and -96.2% [100 µM] (active). As for `COc1cc(Oc2c(C)c(Cl)c(OC)c(Cl)c2OC)c2c(c1Cl)COC2=O`, the figure is -6.77% [100 µM] (active) and -26.7% [100 µM] (active). For the compound `C/C(O)=C/c1nc2sc(C)c(C)c2c(=O)s1`, the growth is 10.6% [100 µM] (inactive) and 6.54% [100 µM] (active). In the case of `COc1cc2oc3c(c(=O)c2c(O)c1/C=C/C(C)C)CCC(C)(C)Oc1cc(O)ccc1-3` it was -61% [100 µM] (active) and -100% [100 µM] (active); in that of `O=C(NC1=NC2C=CC([N+](=O)[O-])=CC2S1)C(=O)Nn1c(=S)[nH]c2ccccc2c1=O` (stereo not drawn), 52.7% [100 µM] (inactive) and 8.91% [100 µM] (active); in that of `COc1ccc(C2c3cc4c(c(OC)c3CC3OCC(=O)C32)OCO4)cc1OC` (stereo not drawn), 6.05% [100 µM] (active) and -81% [100 µM] (active). For the compound `O=C1c2ccccc2-c2c1c1ccccc1c(=O)n2CCO`, the growth was 6.81% [100 µM] (active) and -32.3% [100 µM] (active).

Consider `CC1(C)Oc2ccc3c(=O)cc(-c4ccc(F)cc4)oc3c2C1C(=O)O` (stereo not drawn), for which the growth is 86.7% [100 µM] (inactive) and 80.6% [100 µM] (inactive).

Take `CCO/C=N\C1=C(C#N)SC2=N/C(=C\c3ccc(OC)cc3)C(=O)N21`: the growth was 59.2% [100 µM] (inactive) and 48.6% [100 µM] (inactive). In the case of `Cc1cc(N(CCC#N)CCC#N)ccc1/C=N/NC(=O)c1cc(Cl)ccc1O` it was 43.8% [100 µM] (inactive) and 13.1% [100 µM] (inactive); in that of `O=C(Cc1nc2ccc(C(=O)c3ccccc3)cc2[nH]c1=O)C(=O)Nc1ccccc1[N+](=O)[O-]`, 27.4% [100 µM] (inactive) and 4.17% [100 µM] (active).

As to `Cc1ccc(/C=N/Nc2cnccn2)s1`, the growth is 14.7% [100 µM] (inactive) and 4.18% [100 µM] (active). Take `CC/C(Cl)=N\OC(=O)Nc1ccc(OC)cc1`: the growth was -75.9% [100 µM] (active) and -79.9% [100 µM] (active). Consider `C=C1C(=O)O[C@H]2C[C@@]3(C)[C@H](O)CCC(=C)[C@@H]3[C@@H](OC(C)=O)[C@H]12`, for which the growth is -83.4% [100 µM] (active) and -77.4% [100 µM] (active).
